Laboratory results as given in PubChem BioAssay (NCATS).
Inconclusive results are not listed. Active and inactive are the calls of the source. The call rests on the fitted dose curve; in most records, active means well fitted curve in either direction with a large enough effect (not every such curve was filed as active); inconclusive means small, poorly fitted or top-dose-only effect, or another doubt; inactive means flat fitted curve, though single readings scatter.

Experiment: AP1 Signaling Pathway (AID 357);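 further: ME-180 reporter cells stimulated with EGF at its EC50 level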
Details: ME-180 (cervical carcinoma) AP-1-bla reporter, EGF-induced, beta-lactamase ratio, 5 h; at 17.2 µM (top of the series) unless noted
In short: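 First, ME-180 AP-1-bla cells were cultured overnight at 37 °C in low-serum Opti-MEM. Next, titrated compounds with EC50 EGF were incubated 5 hours. Finally, CCF4 was added for 2.5 hours and the 460/530 nm ratio recorded.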
On the % scale 0 is the no-effect control and ±100 the full control effect.

Activity change, negative = inhibition, inactive:
COc1ccc2[nH]c(C)c(C(=O)CN3CCN(C(=O)c4ccco4)CC3)c2c1 -11.2%
CCN(CC)CCCN1C(=O)C(=O)/C(=C(/O)c2ccc(Cl)cc2)C1c1ccccn1 (stereo not given) -3.4%
CCC(NC(=O)Nn1cnnc1)(C(F)(F)F)C(F)(F)F 21.2%
CCNc1nc(NC(C)C)nc(N(C#N)C(C)C(=O)N(C)C)n1 (stereo not given) -3.35%
Cc1cc(=O)oc2cc(OCCSCCN3CCOCC3)ccc12 -6.35%
CCc1nc(NCCN2CCOCC2)c(C#N)c2c1CCCC2 -11.1%
COc1cccc(C2C(C(=O)c3cccs3)=C(O)C(=O)N2c2cc(C)on2)c1 (stereo not given) -6.29%
COCCNc1oc(-c2ccc(C)cc2)nc1C#N -6.25%
COc1cc(C)nc(Oc2ccc(=O)[nH]n2)n1 16.4%
COc1cccc(-c2nnc3sc(-c4ccc(Cl)cc4)nn23)c1 5.29%
CNc1oc(-c2ccc(Cl)cc2)nc1C#N -1.98%
COC(=O)C(NC(C)=O)(Nc1nc2ccc(S(C)(=O)=O)cc2s1)C(F)(F)F (stereo not given) -0.134%
CCN(CC)CCN1C(=O)C(=O)/C(=C(/O)c2ccc(C)cc2)C1c1cccnc1 (stereo not given) 4.64%
Cn1c(SCC(=O)NCc2ccccc2)nc2ccccc21 -0.959%
CCNC(=O)COn1c(SCC(=O)NCC)nc2ccccc2c1=O -9.03%
CC(C(=O)N1CCCCC1)N1C(=O)c2ccccc2C1=O (stereo not given) 0.952%
CCOC(=O)c1[nH]c2ccc(C)cc2c1N -6%
CCN(CC)CCN1C(=O)C(=O)/C(=C(/O)c2ccc(OC(C)C)cc2)C1c1ccncc1 (stereo not given) -12%
CCOC(=O)c1c(C)cccc1OCC(N)=O -9.84%
Cc1cc(N2C(=O)C(=O)/C(=C(/O)c3ccccc3)C2c2cccs2)no1 (stereo not given) -22.3%
CC(C)CNc1nc2c(c(=O)n(C)c(=O)n2C)n1Cc1cccc(Br)c1 -13.5%
CCOC(=O)c1c(C)n(C)c2ccc(OC)c(NC(=O)c3cccs3)c12 -7.29%
Cc1cc2c(c(=O)o1)C(Cc1ccccc1)C(C#N)=C(N)O2 (stereo not given) 4.23%
O=C(O)c1c[nH]c2ccc(S(=O)(=O)N3CCOCC3)cc12 13.4%
COc1ccc(-c2nnc3sc(COc4ccccc4)nn23)cc1 -22.1%
Nc1nc(NC(=O)c2cccs2)nn1-c1ccccc1 4.21%
CCOC(=O)CSC1=C(C#N)C(c2ccc(C)cc2)C(C(=O)OC)C(=O)N1 (stereo not given) 8.51%
CCN1CCc2c(C#N)c(NCc3ccccc3)nc(N(CC)CC)c2C1 2.07%
CC(=O)N[C@H]1C[C@@H]1c1ccccc1 5.08%
CCOC(=O)C1=C(C)NC(=O)C1CC(=O)Nc1ccccc1 (stereo not given) -1.66%
O=C(NCCC1=CCCCC1)c1ccc(=O)oc1 -16%
O=C(CC(c1ccc(F)cc1)c1ccco1)N1CCCC1 (stereo not given) -6.27%
Cn1c(=O)c2c(nc(NCc3ccc4c(c3)OCO4)n2Cc2ccccc2Cl)n(C)c1=O -22.3%
CCOC(=O)N1CCN(C2OC(=O)c3ccccc32)CC1 (stereo not given) 0.827%
CCN(CC)CCCN1C(=O)C(=O)/C(=C(/O)c2ccc(C)cc2)C1c1ccccn1 (stereo not given) 3.29%
CC(=O)Nc1ccc(S(=O)(=O)Nc2nc3n(n2)C(c2ccccc2)CC(=O)N3)cc1 (stereo not given) 4.99%
CC1CCCCN1C(=O)C12CCC(C)(/C(=N/O)C1)C2(C)C (stereo not given) -2.56%
CCc1nc(N2CCN(C(=O)c3ccccc3)CC2)c(C#N)c2c1COC(C)(C)C2 -17.6%
CCCC(=O)Nc1sc2c(c1C#N)CCCC2 -16.2%
Nn1c(SCC(=O)Nc2ccc3c(c2)OCCO3)nnc1C(F)(F)F 3.25%
